Measured values reported in paper PMC7862700, “An all-to-all approach to the identification of sequence-specific readers for epigenetic DNA modifications on cytosine”.

Experiments:
Assay in all cases: DAPPL (digital affinity profiling via proximity ligation, sequencing); 10 mM Tris-HCl pH 7.5, 50 mM NaCl, 1 mM DTT, 4% glycerol, room temperature, 30 min; GST-TFs on glutathione beads, 16-mer random dsDNA library, 0.1% formaldehyde crosslink after washing; high values mean tight binding
[1] = molecular target: T1, FEV (Homo sapiens, UniProt Q99581 1-238); details: protein: recombinant; tags: N-terminal GST; dsDNA, one strand shown
T1 sequence: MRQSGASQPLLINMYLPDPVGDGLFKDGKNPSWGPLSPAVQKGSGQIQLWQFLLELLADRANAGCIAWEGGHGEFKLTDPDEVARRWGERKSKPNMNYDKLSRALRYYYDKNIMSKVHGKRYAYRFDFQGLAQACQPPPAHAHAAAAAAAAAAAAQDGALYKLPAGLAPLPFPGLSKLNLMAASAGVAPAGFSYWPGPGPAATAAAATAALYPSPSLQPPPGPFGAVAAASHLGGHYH
How it was run: (§1)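 Binding signal is given per hexamer as its read frequency for a factor divided by its frequency in the tag-only sample. GST-fused human transcription factors were expressed in yeast, captured on glutathione beads, barcoded with DNA and pooled with that sample, then incubated with 200 nmole of a 16-mer random double-stranded DNA library in Tris/NaCl/DTT/glycerol buffer for 30 min at room temperature. The pools were then washed, crosslinked, proximity-ligated, amplified by PCR and sequenced on an Illumina NextSeq500.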

[2] = molecular target: ETV5 (Homo sapiens, UniProt P41161 1-510); details: protein: recombinant; tags: N-terminal GST; dsDNA, one strand shown
ETV5, sequence (P41161 whole entry): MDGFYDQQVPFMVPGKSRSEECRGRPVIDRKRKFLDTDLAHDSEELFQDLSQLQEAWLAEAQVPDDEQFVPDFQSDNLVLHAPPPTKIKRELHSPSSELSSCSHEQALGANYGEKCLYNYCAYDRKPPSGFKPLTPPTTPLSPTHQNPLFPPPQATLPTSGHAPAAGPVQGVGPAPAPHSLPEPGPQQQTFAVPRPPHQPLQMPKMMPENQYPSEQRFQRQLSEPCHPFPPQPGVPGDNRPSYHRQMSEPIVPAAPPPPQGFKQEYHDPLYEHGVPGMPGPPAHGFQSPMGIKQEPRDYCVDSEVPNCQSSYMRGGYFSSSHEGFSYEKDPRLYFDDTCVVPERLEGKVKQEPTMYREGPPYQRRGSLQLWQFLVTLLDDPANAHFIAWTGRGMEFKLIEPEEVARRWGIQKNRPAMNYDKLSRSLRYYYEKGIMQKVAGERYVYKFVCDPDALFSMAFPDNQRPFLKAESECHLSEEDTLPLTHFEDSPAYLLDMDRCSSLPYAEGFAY
How it was run: as §1

[3] = molecular target: HSF1 (Homo sapiens, UniProt Q00613 1-529); details: protein: recombinant; tags: N-terminal GST; chain copies: 3; dsDNA, one strand shown
HSF1, sequence (Q00613 whole entry): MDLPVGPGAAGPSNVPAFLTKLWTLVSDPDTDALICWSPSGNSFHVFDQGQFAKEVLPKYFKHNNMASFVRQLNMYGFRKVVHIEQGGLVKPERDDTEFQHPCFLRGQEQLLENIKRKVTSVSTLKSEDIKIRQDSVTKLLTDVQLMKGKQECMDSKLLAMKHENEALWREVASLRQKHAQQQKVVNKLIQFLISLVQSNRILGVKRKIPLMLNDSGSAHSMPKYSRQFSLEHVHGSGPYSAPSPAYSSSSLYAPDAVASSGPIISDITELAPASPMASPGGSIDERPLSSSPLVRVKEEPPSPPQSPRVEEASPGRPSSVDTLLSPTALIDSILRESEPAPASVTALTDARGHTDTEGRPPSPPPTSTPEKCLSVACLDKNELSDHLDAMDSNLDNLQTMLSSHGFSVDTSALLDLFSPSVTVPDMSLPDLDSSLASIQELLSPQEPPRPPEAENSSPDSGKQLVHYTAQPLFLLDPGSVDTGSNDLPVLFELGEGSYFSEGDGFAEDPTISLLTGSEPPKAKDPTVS
How it was run: as §1

[4] = molecular target: T2, SPIC (Homo sapiens, UniProt Q8N5J4 1-248); details: protein: recombinant; tags: N-terminal GST; dsDNA, one strand shown
T2 sequence: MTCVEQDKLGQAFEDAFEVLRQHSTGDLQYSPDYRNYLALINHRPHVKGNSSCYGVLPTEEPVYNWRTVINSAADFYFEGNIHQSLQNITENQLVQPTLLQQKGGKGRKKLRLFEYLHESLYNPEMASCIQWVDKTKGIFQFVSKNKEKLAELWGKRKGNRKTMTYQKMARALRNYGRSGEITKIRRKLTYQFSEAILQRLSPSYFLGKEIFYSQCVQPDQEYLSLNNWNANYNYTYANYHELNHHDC
How it was run: as §1

[5] = molecular target: ELF4 (Homo sapiens, UniProt Q99607 1-663); details: protein: recombinant; tags: N-terminal GST; dsDNA, one strand shown
ELF4, sequence (Q99607 whole entry): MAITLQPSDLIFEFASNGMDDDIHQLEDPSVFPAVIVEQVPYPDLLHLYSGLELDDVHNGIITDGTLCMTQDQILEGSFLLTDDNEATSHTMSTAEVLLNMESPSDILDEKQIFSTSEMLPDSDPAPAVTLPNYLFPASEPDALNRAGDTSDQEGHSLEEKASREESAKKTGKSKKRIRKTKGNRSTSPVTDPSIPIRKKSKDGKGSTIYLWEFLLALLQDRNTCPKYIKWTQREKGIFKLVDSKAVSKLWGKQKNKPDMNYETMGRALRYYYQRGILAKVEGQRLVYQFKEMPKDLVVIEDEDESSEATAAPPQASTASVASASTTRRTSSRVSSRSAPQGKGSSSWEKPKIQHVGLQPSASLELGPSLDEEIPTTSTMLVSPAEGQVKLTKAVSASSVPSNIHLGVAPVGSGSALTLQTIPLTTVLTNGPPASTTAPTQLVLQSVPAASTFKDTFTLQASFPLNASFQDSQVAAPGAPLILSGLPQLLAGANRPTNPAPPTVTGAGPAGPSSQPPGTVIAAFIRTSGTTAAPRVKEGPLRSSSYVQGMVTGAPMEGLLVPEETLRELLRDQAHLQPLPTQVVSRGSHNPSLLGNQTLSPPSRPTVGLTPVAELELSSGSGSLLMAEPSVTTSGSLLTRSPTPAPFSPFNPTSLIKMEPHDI
How it was run: as §1

[6] = molecular target: T3, ELK4 (Homo sapiens, UniProt P28324-2 1-405); details: protein: recombinant; tags: N-terminal GST; dsDNA, one strand shown
T3 sequence: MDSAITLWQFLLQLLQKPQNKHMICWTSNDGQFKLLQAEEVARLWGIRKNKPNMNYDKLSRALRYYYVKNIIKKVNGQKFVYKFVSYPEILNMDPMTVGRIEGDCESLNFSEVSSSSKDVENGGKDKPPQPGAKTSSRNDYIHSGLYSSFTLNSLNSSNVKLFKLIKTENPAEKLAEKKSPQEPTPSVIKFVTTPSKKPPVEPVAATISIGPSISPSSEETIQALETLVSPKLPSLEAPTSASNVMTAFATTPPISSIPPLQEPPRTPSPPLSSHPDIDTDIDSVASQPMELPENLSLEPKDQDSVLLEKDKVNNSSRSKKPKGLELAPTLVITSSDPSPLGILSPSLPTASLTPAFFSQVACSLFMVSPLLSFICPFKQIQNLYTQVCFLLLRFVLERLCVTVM
How it was run: as §1

[7] = molecular target: T4, ETV2 (Homo sapiens, UniProt O00321 1-342); details: protein: recombinant; tags: N-terminal GST; dsDNA, one strand shown
T4 sequence: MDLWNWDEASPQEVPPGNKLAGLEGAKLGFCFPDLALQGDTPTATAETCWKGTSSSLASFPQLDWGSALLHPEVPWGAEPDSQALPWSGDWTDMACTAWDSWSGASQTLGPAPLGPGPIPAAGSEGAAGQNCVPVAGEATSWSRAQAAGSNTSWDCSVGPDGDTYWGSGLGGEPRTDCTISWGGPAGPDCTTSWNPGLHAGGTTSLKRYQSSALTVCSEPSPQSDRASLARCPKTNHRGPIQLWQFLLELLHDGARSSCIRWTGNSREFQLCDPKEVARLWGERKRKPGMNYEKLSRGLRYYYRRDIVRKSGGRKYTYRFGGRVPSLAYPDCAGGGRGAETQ
How it was run: as §1

[8] = molecular target: T5, ELF3 (Homo sapiens, UniProt P78545 1-371); details: protein: recombinant; tags: N-terminal GST; dsDNA, one strand shown
T5 sequence: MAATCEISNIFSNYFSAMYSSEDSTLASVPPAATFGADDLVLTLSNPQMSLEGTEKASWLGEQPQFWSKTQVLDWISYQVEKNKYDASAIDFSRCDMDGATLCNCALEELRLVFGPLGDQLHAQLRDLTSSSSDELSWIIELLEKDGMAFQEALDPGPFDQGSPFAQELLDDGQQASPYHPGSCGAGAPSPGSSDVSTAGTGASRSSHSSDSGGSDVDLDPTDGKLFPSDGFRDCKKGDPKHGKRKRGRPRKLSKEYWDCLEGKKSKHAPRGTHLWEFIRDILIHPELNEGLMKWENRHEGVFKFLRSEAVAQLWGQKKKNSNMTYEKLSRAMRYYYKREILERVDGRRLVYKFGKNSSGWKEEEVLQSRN
How it was run: as §1

[9] = molecular target: CRX (Homo sapiens, UniProt O43186 1-299); details: protein: recombinant; tags: N-terminal GST; dsDNA, one strand shown
CRX, sequence (O43186 whole entry): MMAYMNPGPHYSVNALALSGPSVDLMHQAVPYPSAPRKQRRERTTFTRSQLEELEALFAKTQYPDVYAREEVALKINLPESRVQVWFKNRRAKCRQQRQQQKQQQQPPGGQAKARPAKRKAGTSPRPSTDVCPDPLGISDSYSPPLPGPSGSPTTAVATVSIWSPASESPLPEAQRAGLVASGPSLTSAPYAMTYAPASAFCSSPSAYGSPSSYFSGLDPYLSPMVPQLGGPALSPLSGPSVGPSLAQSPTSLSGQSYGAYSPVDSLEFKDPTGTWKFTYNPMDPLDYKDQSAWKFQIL
How it was run: as §1

[10] = molecular target: ETV1 (Homo sapiens, UniProt P50549 1-477); details: protein: recombinant; tags: N-terminal GST; dsDNA, one strand shown
ETV1, sequence (P50549 whole entry): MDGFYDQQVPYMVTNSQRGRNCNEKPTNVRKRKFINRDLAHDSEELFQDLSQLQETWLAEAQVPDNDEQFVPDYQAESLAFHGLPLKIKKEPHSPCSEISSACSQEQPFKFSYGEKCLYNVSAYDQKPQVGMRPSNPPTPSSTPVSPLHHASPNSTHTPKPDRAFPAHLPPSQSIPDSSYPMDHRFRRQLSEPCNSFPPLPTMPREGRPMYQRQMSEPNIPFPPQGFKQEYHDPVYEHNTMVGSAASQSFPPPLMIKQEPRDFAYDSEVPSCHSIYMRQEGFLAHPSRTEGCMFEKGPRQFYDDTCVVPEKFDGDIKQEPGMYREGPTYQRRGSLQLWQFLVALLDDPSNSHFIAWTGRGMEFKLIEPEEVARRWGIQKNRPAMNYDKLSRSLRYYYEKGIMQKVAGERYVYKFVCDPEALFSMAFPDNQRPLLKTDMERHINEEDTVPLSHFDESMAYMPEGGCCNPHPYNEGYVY
How it was run: as §1

[11] = molecular target: T6, ERF (Homo sapiens, UniProt P50548 1-548); details: protein: recombinant; tags: N-terminal GST; dsDNA, one strand shown
T6 sequence: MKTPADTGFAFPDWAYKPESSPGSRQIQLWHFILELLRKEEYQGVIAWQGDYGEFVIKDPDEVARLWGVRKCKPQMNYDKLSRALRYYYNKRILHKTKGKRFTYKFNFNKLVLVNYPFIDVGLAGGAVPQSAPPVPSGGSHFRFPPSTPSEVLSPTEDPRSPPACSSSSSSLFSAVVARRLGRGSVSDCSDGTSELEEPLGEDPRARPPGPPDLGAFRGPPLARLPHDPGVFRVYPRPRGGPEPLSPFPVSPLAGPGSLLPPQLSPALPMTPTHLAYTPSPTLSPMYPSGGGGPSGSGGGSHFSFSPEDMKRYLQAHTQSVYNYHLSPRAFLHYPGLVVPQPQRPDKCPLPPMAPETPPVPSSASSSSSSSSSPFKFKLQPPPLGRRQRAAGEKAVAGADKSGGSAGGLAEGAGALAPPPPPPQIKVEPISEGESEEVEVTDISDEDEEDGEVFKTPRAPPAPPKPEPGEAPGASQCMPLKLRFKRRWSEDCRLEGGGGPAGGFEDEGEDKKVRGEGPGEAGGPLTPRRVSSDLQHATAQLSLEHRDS
How it was run: as §1

[12] = molecular target: T7, ETV3L (Homo sapiens, UniProt Q6ZN32 1-361); details: protein: recombinant; tags: N-terminal GST; dsDNA, one strand shown
T7 sequence: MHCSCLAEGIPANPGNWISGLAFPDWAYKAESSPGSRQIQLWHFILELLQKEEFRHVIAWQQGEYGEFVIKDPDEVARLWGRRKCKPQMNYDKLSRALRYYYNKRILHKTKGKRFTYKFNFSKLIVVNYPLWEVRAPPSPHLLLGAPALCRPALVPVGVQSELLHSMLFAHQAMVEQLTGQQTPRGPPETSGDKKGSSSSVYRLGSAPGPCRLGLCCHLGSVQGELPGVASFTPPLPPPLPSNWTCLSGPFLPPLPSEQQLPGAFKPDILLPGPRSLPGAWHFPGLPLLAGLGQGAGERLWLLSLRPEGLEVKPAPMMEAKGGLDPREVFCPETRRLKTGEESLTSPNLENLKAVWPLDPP
How it was run: as §1

[13] = molecular target: T8, ETS2 (Homo sapiens, UniProt P15036 1-469); details: protein: recombinant; tags: N-terminal GST; dsDNA, one strand shown
T8 sequence: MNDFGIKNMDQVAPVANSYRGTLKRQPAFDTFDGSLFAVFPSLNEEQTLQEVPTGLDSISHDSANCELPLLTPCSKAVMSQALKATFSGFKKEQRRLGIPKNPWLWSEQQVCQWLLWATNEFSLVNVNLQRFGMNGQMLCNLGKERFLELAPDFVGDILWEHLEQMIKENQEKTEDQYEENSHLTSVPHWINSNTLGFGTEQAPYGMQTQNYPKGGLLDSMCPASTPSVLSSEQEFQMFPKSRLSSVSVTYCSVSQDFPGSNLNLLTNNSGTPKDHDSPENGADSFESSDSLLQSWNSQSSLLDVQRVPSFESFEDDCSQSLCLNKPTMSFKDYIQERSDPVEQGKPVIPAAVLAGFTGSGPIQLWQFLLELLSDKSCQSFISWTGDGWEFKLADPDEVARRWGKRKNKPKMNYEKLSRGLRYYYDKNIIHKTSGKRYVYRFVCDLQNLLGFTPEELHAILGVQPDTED
How it was run: as §1

[14] = molecular target: T9, SPDEF (Homo sapiens, UniProt O95238 1-335); details: protein: recombinant; tags: N-terminal GST; dsDNA, one strand shown
T9 sequence: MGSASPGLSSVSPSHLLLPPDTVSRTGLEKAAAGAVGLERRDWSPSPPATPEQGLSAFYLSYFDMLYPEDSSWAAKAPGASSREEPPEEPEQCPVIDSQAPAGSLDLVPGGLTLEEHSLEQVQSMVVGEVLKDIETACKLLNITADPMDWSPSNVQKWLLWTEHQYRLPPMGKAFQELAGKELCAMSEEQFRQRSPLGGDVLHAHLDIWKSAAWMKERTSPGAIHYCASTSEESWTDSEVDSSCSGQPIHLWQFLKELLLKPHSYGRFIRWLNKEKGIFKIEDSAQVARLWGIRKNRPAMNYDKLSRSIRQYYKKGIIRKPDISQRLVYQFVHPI
How it was run: as §1

[15] = molecular target: T10, ETV7 (Homo sapiens, UniProt Q9Y603 1-341); details: protein: recombinant; tags: N-terminal GST; dsDNA, one strand shown
T10 sequence: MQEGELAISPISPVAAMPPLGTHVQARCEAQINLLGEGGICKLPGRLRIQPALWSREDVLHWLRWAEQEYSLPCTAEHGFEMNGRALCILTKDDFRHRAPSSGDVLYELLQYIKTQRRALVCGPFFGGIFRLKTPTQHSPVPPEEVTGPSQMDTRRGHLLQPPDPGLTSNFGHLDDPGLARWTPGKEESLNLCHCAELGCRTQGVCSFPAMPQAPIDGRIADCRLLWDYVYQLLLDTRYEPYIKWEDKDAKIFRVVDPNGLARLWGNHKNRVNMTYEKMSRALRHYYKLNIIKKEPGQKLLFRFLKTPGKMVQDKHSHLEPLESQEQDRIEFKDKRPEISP
How it was run: as §1

[16] = molecular target: T11, ELF5 (Homo sapiens, UniProt Q9UKW6-2 1-255); details: protein: recombinant; tags: N-terminal GST; dsDNA, one strand shown
T11 sequence: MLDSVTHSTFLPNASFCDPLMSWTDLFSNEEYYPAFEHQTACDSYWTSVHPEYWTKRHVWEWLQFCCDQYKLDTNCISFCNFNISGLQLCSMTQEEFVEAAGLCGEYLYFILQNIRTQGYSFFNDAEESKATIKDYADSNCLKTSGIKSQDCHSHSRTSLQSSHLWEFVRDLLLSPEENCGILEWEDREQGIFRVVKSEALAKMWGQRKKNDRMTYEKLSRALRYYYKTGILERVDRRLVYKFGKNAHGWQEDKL
How it was run: as §1

[17] = molecular target: T12, ETV3 (Homo sapiens, UniProt P41162-2 1-143); details: protein: recombinant; tags: N-terminal GST; dsDNA, one strand shown
T12 sequence: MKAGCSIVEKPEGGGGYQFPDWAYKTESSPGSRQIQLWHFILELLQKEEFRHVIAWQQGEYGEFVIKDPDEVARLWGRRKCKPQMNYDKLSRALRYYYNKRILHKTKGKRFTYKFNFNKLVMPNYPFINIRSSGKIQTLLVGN
How it was run: as §1

[18] = molecular target: ETV6 (Homo sapiens, UniProt P41212 1-452); details: protein: recombinant; tags: N-terminal GST; dsDNA, one strand shown
ETV6, sequence (P41212 whole entry): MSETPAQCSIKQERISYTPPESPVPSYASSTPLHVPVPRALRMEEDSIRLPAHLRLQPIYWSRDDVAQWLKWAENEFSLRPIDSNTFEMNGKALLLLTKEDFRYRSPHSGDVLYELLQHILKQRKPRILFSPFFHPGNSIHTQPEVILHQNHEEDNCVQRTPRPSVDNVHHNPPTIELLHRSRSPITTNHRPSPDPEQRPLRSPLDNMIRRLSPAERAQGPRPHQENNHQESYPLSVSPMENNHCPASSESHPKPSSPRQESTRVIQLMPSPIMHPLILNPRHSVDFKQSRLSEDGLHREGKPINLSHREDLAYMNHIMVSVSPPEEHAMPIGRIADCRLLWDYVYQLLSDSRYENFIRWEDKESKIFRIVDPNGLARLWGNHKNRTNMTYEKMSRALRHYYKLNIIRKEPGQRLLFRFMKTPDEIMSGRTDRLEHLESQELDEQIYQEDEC
How it was run: as §1

Q: Which results are given for CTCCTG?
A: binding signal [1]: 1.57 fold enrichment (6-mer frequency, TF over GST control); binding signal [2]: 1.71 fold enrichment (6-mer frequency, TF over GST control); binding signal [3]: 1.52 fold enrichment (6-mer frequency, TF over GST control); binding signal [4]: 1.37 fold enrichment (6-mer frequency, TF over GST control); binding signal [5]: 1.65 fold enrichment (6-mer frequency, TF over GST control); binding signal [6]: 1.35 fold enrichment (6-mer frequency, TF over GST control); binding signal [7]: 1.62 fold enrichment (6-mer frequency, TF over GST control); binding signal [8]: 1.47 fold enrichment (6-mer frequency, TF over GST control); binding signal [9]: 1.46 fold enrichment (6-mer frequency, TF over GST control); binding signal [10]: 1.79 fold enrichment (6-mer frequency, TF over GST control); binding signal [11]: 1.49 fold enrichment (6-mer frequency, TF over GST control); binding signal [12]: 1.72 fold enrichment (6-mer frequency, TF over GST control); binding signal [13]: 1.86 fold enrichment (6-mer frequency, TF over GST control); binding signal [14]: 1.6 fold enrichment (6-mer frequency, TF over GST control); binding signal [15]: 1.64 fold enrichment (6-mer frequency, TF over GST control); binding signal [16]: 1.6 fold enrichment (6-mer frequency, TF over GST control); binding signal [17]: 1.43 fold enrichment (6-mer frequency, TF over GST control); binding signal [18]: 1.59 fold enrichment (6-mer frequency, TF over GST control)
